Where a name gives a salt, the structure may show the parent alone.

The subject of the experiment is Yersinia pseudotuberculosis. The experiment in a line: growth AUC normalised to DMSO control (fraction of control); higher = less growth inhibition, active = hit call of the paper. Conditions: 20 µM;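 active = AUC significantly below DMSO controls by Student t-fit with adjusted P under 0.01; inactive = not significantly reduced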. The method in brief: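 Three biological replicates were carried out, with OD578 read hourly for 24 h. Before inoculation at a starting OD578 of 0.01, pathogens were passaged anaerobically twice; plates were pre-reduced mGAM containing 20 μM compound and 1% DMSO, sealed with breathable membranes, and the Haemophilus parainfluenzae medium carried added hemin and NAD. Area under each growth curve was calculated by the trapezoidal rule up to the exponential-to-stationary transition and normalised to DMSO controls on the same plate.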
With `Cc1cc2c(cc1S(N)(=O)=O)S(=O)(=O)CCC2` [Meticrane], the “growth AUC normalised to DMSO control” value was 1.01 (inactive).

With `CCCC(CCC)C(=O)O` [Valproic acid], the “growth AUC normalised to DMSO control” value is 1.01 (inactive).

With `CNCCC(Oc1ccc(C(F)(F)F)cc1)c1ccccc1` (centres undefined) [Fluoxetine hydrochloride], the “growth AUC normalised to DMSO control” value was 0.991 (inactive).

As to `Cc1nnc(SCC2=C(C(=O)O)N3C(=O)[C@@H](NC(=O)Cn4cnnn4)[C@H]3SC2)s1` [Cefazolin sodium salt], the “growth AUC normalised to DMSO control” value was 0.0805 (active).

In the case of `Clc1cc(Cl)c(OCC#CI)cc1Cl` [Haloprogin], the “growth AUC normalised to DMSO control” value is 0.973 (inactive).

For the compound `O=C(O)/C=C/c1ccc(Cn2ccnc2)cc1` [Ozagrel hydrochloride], the “growth AUC normalised to DMSO control” value was 1.01 (inactive).

With `CC(=O)OCC(=O)NCCCOc1cccc(CN2CCCCC2)c1` [Roxatidine acetate hydrochloride], the “growth AUC normalised to DMSO control” value was 0.939 (inactive).

Regarding `O=C(O)CNC(=O)C(CS)Cc1ccccc1` (centres undefined) [Thiorphan], the “growth AUC normalised to DMSO control” value was 1.01 (inactive).

Regarding `CCCCOC(=O)c1ccc(O)cc1` [Butylparaben], the “growth AUC normalised to DMSO control” value was 0.962 (inactive).

With `Cc1ccc(S(=O)(=O)NC(=O)NN2CCCCCC2)cc1` [Tolazamide], the “growth AUC normalised to DMSO control” value is 0.997 (inactive).

With `COc1cc2nc(N3CCN(C(=O)C4COc5ccccc5O4)CC3)nc(N)c2cc1OC` (centres undefined) [Doxazosin mesylate], the “growth AUC normalised to DMSO control” value is 0.996 (inactive).

As to `CC(Oc1ccccc1)C(=O)N[C@@H]1C(=O)N2[C@@H]1SC(C)(C)[C@@H]2C(=O)O` (some centres undefined) [Phenethicillin potassium salt], the “growth AUC normalised to DMSO control” value was 0.898 (active).

As to `Nc1ccccc1S(N)(=O)=O` [o-Sulfanilamide], the “growth AUC normalised to DMSO control” value is 0.99 (inactive).

For the compound `COc1ccc2[nH]c([S+]([O-])Cc3ncc(C)c(OC)c3C)nc2c1` (centres undefined) [Omeprazole], the “growth AUC normalised to DMSO control” value was 1 (inactive).

Consider `CC(=O)Oc1ccccc1C(=O)Oc1ccccc1C(=O)O` [Acetylsalicylsalicylic acid], for which the “growth AUC normalised to DMSO control” value is 0.932 (inactive).

Turning to `NCCCC(O)(P(=O)(O)O)P(=O)(O)O` [Alendronate sodium], the “growth AUC normalised to DMSO control” value is 1.02 (inactive).

Turning to `O=C1Nc2ccc(Cl)cc2[C@@](C#CC2CC2)(C(F)(F)F)O1` [Efavirenz], the “growth AUC normalised to DMSO control” value is 0.999 (inactive).

As to `CC(=O)O[C@]1(C(C)=O)CC[C@H]2[C@@H]3C=C(Cl)C4=CC(=O)[C@@H]5C[C@@H]5[C@]4(C)[C@H]3CC[C@@]21C` [Cyproterone acetate], the “growth AUC normalised to DMSO control” value was 0.994 (inactive).

With `COc1ccc(C(=O)NCc2ccc(OCCN(C)C)cc2)cc1OC` [Itopride], the “growth AUC normalised to DMSO control” value is 1.03 (inactive).

On to `O=C(c1ccc(F)cc1)C1CCN(CCn2c(=O)[nH]c3ccccc3c2=O)CC1` [Ketanserin tartrate hydrate], for which the “growth AUC normalised to DMSO control” value was 1 (inactive).

`C[C@]12C[C@H](O)[C@H]3[C@@H](CCC4=CC(=O)CC[C@@]43C)[C@@H]1CC[C@@H]2C(=O)CO` [Corticosterone]: the “growth AUC normalised to DMSO control” value is 0.996 (inactive).

Regarding `C[N+](C)(CCOc1ccccc1)Cc1ccccc1.O=C([O-])c1cc2ccccc2cc1O` [Bephenium hydroxynaphthoate], the “growth AUC normalised to DMSO control” value was 1.03 (inactive).

As to `Cc1cnc(C(=O)O)c[n+]1[O-]` [Acipimox], the “growth AUC normalised to DMSO control” value is 0.969 (inactive).

For `COc1ccc2c(c1)c(CC(=O)OCC(=O)O)c(C)n2C(=O)c1ccc(Cl)cc1` [Acemetacin], the “growth AUC normalised to DMSO control” value was 0.985 (inactive).

Turning to `CN(C)CCC[C@@]1(c2ccc(F)cc2)OCc2cc(C#N)ccc21` [Escitalopram oxalate], the “growth AUC normalised to DMSO control” value was 0.99 (inactive).

With `CNCCCC12CCC(c3ccccc31)c1ccccc12` [Maprotiline hydrochloride], the “growth AUC normalised to DMSO control” value was 1.01 (inactive).

Take `CCN(CC)CCOC(=O)C1(C2CCCCC2)CCCCC1` [Dicyclomine hydrochloride]: the “growth AUC normalised to DMSO control” value was 0.98 (inactive).

With `CNCC(O)c1ccc(OC(=O)C(C)(C)C)c(OC(=O)C(C)(C)C)c1` (centres undefined) [Dipivefrin hydrochloride], the “growth AUC normalised to DMSO control” value is 1.01 (inactive).

On to `Cc1ncc([N+](=O)[O-])n1CC(C)O` (centres undefined) [Secnidazole], for which the “growth AUC normalised to DMSO control” value was 1 (inactive).

As to `COc1cc(OC)c(C(=O)CCCN2CCCC2)c(OC)c1` [Buflomedil hydrochloride], the “growth AUC normalised to DMSO control” value was 1.01 (inactive).

`Cc1cc(NC(=O)C2=C(O)c3ccccc3S(=O)(=O)N2C)no1` [Isoxicam]: the “growth AUC normalised to DMSO control” value was 0.984 (inactive).

Take `CCN(CC)CCNC(=O)c1cc(Br)c(N)cc1OC` [Bromopride]: the “growth AUC normalised to DMSO control” value is 1 (inactive).

In the case of `NCCCC[C@H](N[C@@H](CCc1ccccc1)C(=O)O)C(=O)N1CCC[C@H]1C(=O)O` [Lisinopril], the “growth AUC normalised to DMSO control” value is 1.01 (inactive).

Regarding `COCCCC/C(=N\OCCN)c1ccc(C(F)(F)F)cc1` [Fluvoxamine maleate], the “growth AUC normalised to DMSO control” value is 0.993 (inactive).
